According to PubChem BioAssay AID1159580 (chemical genetic matrix, 2015):
Hit rate of the full screen: of about 5,500 compounds, about 2,000 (36%) were called active. Another 18% or so got no clear call; they are omitted. Rule as the data show it: active = normalized growth mostly below about 0.91 (no sharp cut-off); inconclusive = no clear call, values can overlap the other calls; inactive = mostly above about 0.92. The list shows a part of the results.

Test: chemical genetic growth profiling, strain panel (AID 1159580);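 also: tested at 20 µM; growth read once vehicle control cultures reached saturation at 30 °C; 1 = growth at the plate median or of vehicle wells; lower values mean less growth of the strain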
Conditions: growth OD

Measured: normalized growth

COc1cc2cc3c4cc(OC)c(OC)cc4cc[n+]3c(C)c2cc1OC
inactive: S. cerevisiae deletion strains, locus YJR043C, strain POL32, stronger effect = lower value 0.98 | S. cerevisiae deletion strains, locus YJR066W, strain TOR1, stronger effect = lower value 0.964 | S. cerevisiae deletion strains, locus YKL009W, strain mrt4, stronger effect = lower value 0.997 | S. cerevisiae deletion strains, locus YKL068W, stronger effect = lower value 1.01 | S. cerevisiae deletion strains, locus YKL085W, strain MDH1 (second series), stronger effect = lower value 1.03 | S. cerevisiae deletion strains, locus YKL085W, strain MDH1, stronger effect = lower value 1.03 | S. cerevisiae deletion strains, locus YKL160W, strain elf1, stronger effect = lower value 0.988 | S. cerevisiae deletion strains, locus YKL190W, strain CNB1, stronger effect = lower value 1.01 | S. cerevisiae deletion strains, locus YKR001C, strain vps1, stronger effect = lower value 1.05 | S. cerevisiae deletion strains, locus YKR026C, strain gcn3, stronger effect = lower value 1.02 | S. cerevisiae deletion strains, locus YKR091W, strain srl3, stronger effect = lower value 1 | S. cerevisiae deletion strains, locus YLL001W, strain dnm1, stronger effect = lower value 1.01 | S. cerevisiae deletion strains, locus YLL026W, stronger effect = lower value 1.02 | S. cerevisiae deletion strains, locus YLL041C, strain sdh2, stronger effect = lower value 1.02 | S. cerevisiae deletion strains, locus YLR027C, strain aat2, stronger effect = lower value 1.03 | S. cerevisiae deletion strains, locus YLR039C, strain RIC1, stronger effect = lower value 1.11 | S. cerevisiae deletion strains, locus YLR058C, strain SHM2, stronger effect = lower value 0.998 | S. cerevisiae deletion strains, locus YLR102C, strain apc9, stronger effect = lower value 1.01 | S. cerevisiae deletion strains, locus YLR113W, strain HOG1, stronger effect = lower value 0.992 | S. cerevisiae deletion strains, locus YLR221C, strain rsa3, stronger effect = lower value 1.02 | S. cerevisiae deletion strains, locus YLR258W, strain gsy2, stronger effect = lower value 0.982 | S. cerevisiae deletion strains, locus YLR262C, strain YPT6 (second series), stronger effect = lower value 1.03 | S. cerevisiae deletion strains, locus YLR262C, strain YPT6, stronger effect = lower value 1.14 | S. cerevisiae deletion strains, locus YLR268W, strain sec22, stronger effect = lower value 1.02 | S. cerevisiae deletion strains, locus YLR320W, strain mms22, stronger effect = lower value 1 | S. cerevisiae deletion strains, locus YLR330W, strain CHS5, stronger effect = lower value 1.01 | S. cerevisiae deletion strains, locus YLR342W, strain FKS1 (second series), stronger effect = lower value 0.98 | S. cerevisiae deletion strains, locus YLR342W, strain FKS1, stronger effect = lower value 1.02 | S. cerevisiae deletion strains, locus YLR357W, strain rsc2, stronger effect = lower value 1.01 | S. cerevisiae deletion strains, locus YLR370C, strain arc18, stronger effect = lower value 1.02 | S. cerevisiae deletion strains, locus YLR371W, strain rom2, stronger effect = lower value 1.02 | S. cerevisiae deletion strains, locus YLR384C, strain iki3, stronger effect = lower value 1.01 | S. cerevisiae deletion strains, locus YLR418C, strain cdc73, stronger effect = lower value 0.966 | S. cerevisiae deletion strains, locus YML016C, strain PPZ1, stronger effect = lower value 1.02 | S. cerevisiae deletion strains, locus YML032C, strain rad52, stronger effect = lower value 0.925 | S. cerevisiae deletion strains, locus YML120C, strain ndi1, stronger effect = lower value 1 | S. cerevisiae deletion strains, locus YML124C, strain tub3, stronger effect = lower value 1.01 | S. cerevisiae deletion strains, locus YMR058W, strain fet3, stronger effect = lower value 1.02 | S. cerevisiae deletion strains, locus YMR078C, strain ctf18, stronger effect = lower value 1.02 | S. cerevisiae deletion strains, locus YMR125W, strain sto1, stronger effect = lower value 0.999 | S. cerevisiae deletion strains, locus YMR129W, stronger effect = lower value 1.01 | S. cerevisiae deletion strains, locus YMR205C, strain PFK2, stronger effect = lower value 0.979 | S. cerevisiae deletion strains, locus YMR223W, strain ubp8, stronger effect = lower value 0.982 | S. cerevisiae deletion strains, locus YMR231W, strain pep5, stronger effect = lower value 0.949 | S. cerevisiae deletion strains, locus YMR307W, strain GAS1, stronger effect = lower value 1.02 | S. cerevisiae deletion strains, locus YNL067W, strain RPL9B, stronger effect = lower value 1.01 | S. cerevisiae deletion strains, locus YNL071W, strain lat1, stronger effect = lower value 1 | S. cerevisiae deletion strains, locus YNL183C, strain NPR1, stronger effect = lower value 0.938 | S. cerevisiae deletion strains, locus YNL209W, strain ssb2, stronger effect = lower value 1 | S. cerevisiae deletion strains, locus YNL233W, strain BNI4, stronger effect = lower value 0.995 | S. cerevisiae deletion strains, locus YNL248C, strain rpa49, stronger effect = lower value 1.01 | S. cerevisiae deletion strains, locus YNL250W, strain rad50, stronger effect = lower value 1 | S. cerevisiae deletion strains, locus YNL271C, strain bni1, stronger effect = lower value 1.02 | S. cerevisiae deletion strains, locus YNL298W, strain CLA4, stronger effect = lower value 1.01 | S. cerevisiae deletion strains, locus YNL307C, strain MCK1, stronger effect = lower value 1.01 | S. cerevisiae deletion strains, locus YNL322C, strain KRE1 (second series), stronger effect = lower value 1 | S. cerevisiae deletion strains, locus YNR049C, strain mso1, stronger effect = lower value 1.04 | S. cerevisiae deletion strains, locus YNR052C, strain pop2, stronger effect = lower value 0.978 | S. cerevisiae deletion strains, locus YOL006C, strain TOP1, stronger effect = lower value 1.04 | S. cerevisiae deletion strains, locus YOL012C, strain htz1 1.07 | S. cerevisiae deletion strains, locus YOL147C, strain pex11, stronger effect = lower value 1.03 | S. cerevisiae deletion strains, locus YOR001W, strain rrp6, stronger effect = lower value 1.03 | S. cerevisiae deletion strains, locus YOR061W, strain CKA2, stronger effect = lower value 1.01 | S. cerevisiae deletion strains, locus YOR069W, strain VPS5, stronger effect = lower value 1.01 | S. cerevisiae deletion strains, locus YOR070C, strain gyp1, stronger effect = lower value 1.02 | S. cerevisiae deletion strains, locus YOR080W, strain dia2, stronger effect = lower value 1.01 | S. cerevisiae deletion strains, locus YOR083W, strain WHI5, stronger effect = lower value 0.985 | S. cerevisiae deletion strains, locus YOR106W, strain vam3, stronger effect = lower value 0.981 | S. cerevisiae deletion strains, locus YOR136W, strain idh2, stronger effect = lower value 1.02 | S. cerevisiae deletion strains, locus YOR144C, strain elg1, stronger effect = lower value 1.01 | S. cerevisiae deletion strains, locus YOR184W, strain ser1, stronger effect = lower value 0.993 | S. cerevisiae deletion strains, locus YOR231W, strain MKK1, stronger effect = lower value 0.983 | S. cerevisiae deletion strains, locus YOR265W, strain rbl2, stronger effect = lower value 1.01 | S. cerevisiae deletion strains, locus YOR270C, strain vph1, stronger effect = lower value 1.08 | S. cerevisiae deletion strains, locus YOR290C, strain snf2, stronger effect = lower value 0.982 | S. cerevisiae deletion strains, locus YOR316C, strain cot1, stronger effect = lower value 1.02 | S. cerevisiae deletion strains, locus YPL051W, strain arl3, stronger effect = lower value 1.02 | S. cerevisiae deletion strains, locus YPL055C, strain LGE1, stronger effect = lower value 0.999 | S. cerevisiae deletion strains, locus YPL078C, strain atp4, stronger effect = lower value 1 | S. cerevisiae deletion strains, locus YPL106C, strain sse1, stronger effect = lower value 0.983 | S. cerevisiae deletion strains, locus YPL240C, strain hsp82, stronger effect = lower value 1 | S. cerevisiae deletion strains, locus YPL256C, strain CLN2, stronger effect = lower value 0.968 | S. cerevisiae deletion strains, locus YPR119W, strain clb2, stronger effect = lower value 1.01 | S. cerevisiae deletion strains, locus YPR141C, strain kar3, stronger effect = lower value 1.01 | S. cerevisiae deletion strains, locus YPR163C, strain tif3, stronger effect = lower value 1.01 | S. cerevisiae deletion strains, locus YPR167C, strain met16, stronger effect = lower value 0.997 | S. cerevisiae deletion strains, strain wtn01, stronger effect = lower value 1.02 | S. cerevisiae strains, strain wild type, stronger effect = lower value 1
